# Measurements as given in PubChem BioAssay.
# “And” between values parts separate entries of the source, which are not always exact repeats. Identical values can stand only once. The source made the active and inactive calls.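 How the source made its calls, unless noted: active means thallium flux through the channel raised or lowered by more than 3 SD from vehicle-only wells, actives on both sides; inactive means the rest.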
# Tests used:
# [1] = liver-stage malaria parasite growth inhibition, primary screen, cell-based, HepG2, luciferase luminescence, HepG2 viability (AID 624349; in the data active means parasite load remaining mostly below about 12%, no sharp cut-off; inactive means mostly above about 10%;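 further: 100% = mean of DMSO negative control wells on the same plate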); conditions: P. berghei liver stage in HepG2, luciferase luminescence, concentration not given here; parasite load remaining: stronger effect = lower value; viability: measured here: HepG2 viability without parasites
# [2] = Cy5 fluorescence interference with SSB-bound oligo, artefact control for HCV NS3 helicase inhibitor project, biochemical, NIH Clinical Collection, E. coli SSB (AID 743268; call rule not given here)
# [3] = system: Hepatitis C virus NS3 helicase; test: HCV NS3 helicase inhibitors, primary screen, biochemical, fluorescence polarization, NIH Clinical Collection (AID 743270; call rule not given here); conditions: NS3 helicase binding to Cy5-dT15 DNA, stronger effect = higher value, concentration not given here
# [4] = target: Single-stranded DNA-binding protein (Escherichia coli (strain K12)) (UniProt P0AGE0); test: E. coli SSB displacement from DNA, counter-screen for HCV NS3 helicase inhibitor project, biochemical, fluorescence polarization, NIH Clinical Collection (AID 743271; in the data active means inhibition above about 28%); conditions: stronger effect = higher value, concentration not given here
# [5] = fluorescence interference in NS3h assay format, artefact control for HCV NS3 helicase inhibitor project, biochemical, NIH Clinical Collection (AID 743272; call rule not given here;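 further: HCV NS3 helicase with a Cy5 labelled single stranded DNA probe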); conditions: fluorescence interference counterscreen, stronger effect = lower value
# [6] = system: Neuropilin-2 / VEGF-C interaction (human); test: inhibitors of NRP2–VEGF-C binding, biochemical, microplate binding format, z-score (AID 743281; call rule not given here); conditions: microplate NRP2/VEGF-C binding assay; stronger effect = lower value
# [7] = modulation of C. elegans fzo-1 (AID 1259413; call rule not given here;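 further: fzo-1 mutant C. elegans worms in liquid wells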); conditions: C. elegans fzo-1 modulator screen, mean read-out; stronger effect = higher value
# [8] = sensitizers of A549 cells to miR-34 induction, primary screen, imaging, A549 dox-inducible miR-34, nuclei and caspase counts (AID 1347080;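 active means compounds whose cell count with miR-34 switched on is under 0.7 times the count with it off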); conditions: A549 miR-34 inducible, Hoechst nuclei count, 48 h
# [9] = survival rescue of mitochondrial mutant cells in low glucose, primary screen, MELAS cybrids, Rieske KO mouse fibroblasts, CellTiter-Glo (AID 1508586;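 active means mean z-score across replicates of 1.96 or higher in either the MELAS or the Rieske mutant cell line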;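 further: z relative to plate mean and SD of compound and empty wells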)
# [10] = viability rescue of complex I mutant cybrids, primary screen, cell-based, galactose medium, ATP luminescence (AID 1645843;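 active means z-score of at least 1.8 in each of two replicates, scored against plate mean and spread of sample wells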;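 further: positive z means more ATP and so rescue of galactose-driven cybrid death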); conditions: complex I mutant cybrid cells, 72 h, stronger effect = higher value
# [11] = system: F380Y; test: modulators of BK channel variants, profiling panel, selectivity assay, cell-based, U2OS BacMam, thallium flux, beta subunits (AID 1259406); conditions: at 30 µM;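 further: initial slope of Thallos dye fluorescence rise after thallium is added; log ratio against the mean of 0.3% DMSO vehicle wells on the same plate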
# [12] = system: F380Y/beta1; test: as above; conditions: at 30 µM
# [13] = system: F380Y/beta2Delta; test: as above; conditions: at 30 µM
# [14] = system: F380Y/beta4; test: as above; conditions: at 30 µM
# [15] = target: Calcium-activated potassium channel subunit alpha-1 (Homo sapiens) + Leucine-rich repeat-containing protein 26 (Homo sapiens) (UniProt Q12791+Q2I0M4); test: as above; conditions: F380Y/Slo1WT/gamma1, at 30 µM
# Sequence of Calcium-activated potassium channel subunit alpha-1 (Homo sapiens) + Leucine-rich repeat-containing protein 26 (Homo sapiens) (Q2I0M4 whole entry, looked up, one chain of several): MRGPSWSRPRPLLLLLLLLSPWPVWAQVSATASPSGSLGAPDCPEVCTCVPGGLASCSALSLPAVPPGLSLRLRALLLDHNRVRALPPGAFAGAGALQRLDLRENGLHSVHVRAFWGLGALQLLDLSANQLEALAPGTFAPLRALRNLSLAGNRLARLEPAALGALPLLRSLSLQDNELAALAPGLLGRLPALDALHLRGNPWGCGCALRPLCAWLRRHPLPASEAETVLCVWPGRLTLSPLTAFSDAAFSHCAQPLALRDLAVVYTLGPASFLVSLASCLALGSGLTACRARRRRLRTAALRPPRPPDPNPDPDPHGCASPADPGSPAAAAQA
# [16] = system: R275C; test: as above; conditions: at 30 µM
# [17] = system: R275C/beta1; test: as above; conditions: at 30 µM
# [18] = system: R275C/beta2Delta; test: as above; conditions: at 30 µM
# [19] = system: R275C/beta4; test: as above; conditions: at 30 µM
# [20] = system: R275C/Slo1WT/beta2; test: as above; conditions: at 30 µM
# [21] = stronger effect = lower value, cell number ratio, induced over uninduced
# [22] = measured here: relative caspase fold change +Dox/-Dox
# [23] = measured here: total cells with miR-34 induction, stronger effect = lower value
# [24] = measured here: total cells without miR-34 induction
# [25] = MELAS cybrid survival, CellTiter-Glo 48 h, stronger effect = higher value
# [26] = Rieske KO mouse fibroblast survival, CellTiter-Glo 72 h
smiles,measurement,setting,value
CC(C)OC(=O)CCC/C=C\C[C@@H]1[C@@H](CC[C@@H](O)CCc2ccccc2)[C@H](O)C[C@@H]1O,parasite load remaining,[1],89.4% (inactive) and 43.5% (inactive)
same,viability,[1],60.9% and 104%
same,fluorescence ratio,[2],0.97 (inactive)
same,inhibition,[3],0.4% (inactive)
same,inhibition,[4],-5.49% (inactive)
same,fluorescence ratio,[5],0.95 (inactive)
same,z-score,[6],-0.836 (inactive)
same,mean signal,[7],205 (inactive)
same,fold change,[8]; [21],0.899 (inactive)
same,fold change,[8]; [22],1.07
same,cell count,[8]; [23],10000
same,cell count,[8]; [24],11100
same,z-score,[9]; [25],0.73 (inactive) and -0.464 (inactive)
same,z-score,[9]; [26],1.53 and -0.0343
same,z-score,[10],0.01 (inactive)
same,log fold change Tl+ flux,[11],0.503 (active)
same,log fold change Tl+ flux,[12],0.284 (active)
same,log fold change Tl+ flux,[13],-0.0484 (inactive)
same,log fold change Tl+ flux,[14],0.158 (active)
same,log fold change Tl+ flux,[15],0.228 (active)
same,log fold change Tl+ flux,[16],-0.0794 (inactive)
same,log fold change Tl+ flux,[17],0.476 (active)
same,log fold change Tl+ flux,[18],0.262 (active)
same,log fold change Tl+ flux,[19],0.467 (active)
same,log fold change Tl+ flux,[20],0.084 (active)
COC(=O)Nc1nc2ccc(C(=O)c3ccc(F)cc3)cc2[nH]1,parasite load remaining,[1],68.5% (inactive) and 34.2% (inactive)
same,viability,[1],85.5% and 74.5%
same,fluorescence ratio,[2],1.06 (inactive)
same,inhibition,[3],-1.19% (inactive)
same,inhibition,[4],-0.87% (inactive)
same,fluorescence ratio,[5],0.95 (inactive)
same,z-score,[6],0.511 (inactive)
same,mean signal,[7],249 (inactive)
same,fold change,[8]; [21],1.22 (inactive) and 1.03 (inactive)
same,fold change,[8]; [22],1.31 and 0.65
same,cell count,[8]; [23],1820 and 2010
same,cell count,[8]; [24],1490 and 1950
same,z-score,[9]; [25],-2.49 (inactive) and -1.97 (inactive)
same,z-score,[9]; [26],1.69 and 0.533
same,z-score,[10],-1.28 (inactive) and -0.83 (inactive)
same,log fold change Tl+ flux,[11],-0.0412 (inactive)
same,log fold change Tl+ flux,[12],0.0196 (inactive)
same,log fold change Tl+ flux,[13],-0.0407 (inactive)
same,log fold change Tl+ flux,[14],-0.0852 (inactive)
same,log fold change Tl+ flux,[15],0.00265 (inactive)
same,log fold change Tl+ flux,[16],-0.0283 (inactive)
same,log fold change Tl+ flux,[17],-0.0436 (inactive)
same,log fold change Tl+ flux,[18],-0.052 (inactive)
same,log fold change Tl+ flux,[19],0.0237 (inactive)
same,log fold change Tl+ flux,[20],0.00461 (inactive)
CCC(C)n1ncn(-c2ccc(N3CCN(c4ccc(OCC5COC(Cn6cncn6)(c6ccc(Cl)cc6Cl)O5)cc4)CC3)cc2)c1=O (configuration not stated),parasite load remaining,[1],26.8% (inactive) and 13.6% (inactive)
same,viability,[1],59.8% and 65%
same,fluorescence ratio,[2],0.99 (inactive)
same,inhibition,[3],2.77% (inactive)
same,inhibition,[4],-1.64% (inactive)
same,fluorescence ratio,[5],1 (inactive)
same,z-score,[6],0.805 (inactive)
same,mean signal,[7],270 (inactive)
same,fold change,[8]; [21],0.793 (inactive) and 0.866 (inactive)
same,fold change,[8]; [22],1.39 and 1.62
same,cell count,[8]; [23],5650 and 9680
same,cell count,[8]; [24],7130 and 11200
same,z-score,[9]; [25],-0.416 (inactive) and -0.441 (inactive)
same,z-score,[9]; [26],0.947 and 1.02
same,z-score,[10],-1.48 (inactive) and 0.09 (inactive)
same,log fold change Tl+ flux,[11],0.0299 (inactive)
same,log fold change Tl+ flux,[12],0.0346 (inactive)
same,log fold change Tl+ flux,[13],-0.00576 (inactive)
same,log fold change Tl+ flux,[14],0.0111 (inactive)
same,log fold change Tl+ flux,[15],0.0139 (inactive)
same,log fold change Tl+ flux,[16],-0.015 (inactive)
same,log fold change Tl+ flux,[17],0.0149 (inactive)
same,log fold change Tl+ flux,[18],0.0172 (inactive)
same,log fold change Tl+ flux,[19],-0.00424 (inactive)
same,log fold change Tl+ flux,[20],0.0617 (inactive)
O=C1C(c2c(O)[nH]c3ccccc23)=Nc2ccccc21,parasite load remaining,[1],27.8% (inactive)
same,viability,[1],67.8%
same,fluorescence ratio,[2],1.08 (inactive)
same,inhibition,[3],26.5% (active)
same,inhibition,[4],18.4% (inactive)
same,fluorescence ratio,[5],1.13 (inactive)
same,outcome,[6],inactive
same,mean signal,[7],275 (inactive)
same,fold change,[8]; [21],0.964 (inactive) and 0.92 (inactive) and 0.909 (inactive)
same,fold change,[8]; [22],1.03 and 0.816 and 0.7
same,cell count,[8]; [23],8910 and 4890 and 7650
same,cell count,[8]; [24],9240 and 5320 and 8410
same,z-score,[9]; [25],-0.237 (inactive)
same,z-score,[9]; [26],-0.638
same,z-score,[10],-0.25 (inactive)
same,log fold change Tl+ flux,[11],0.00735 (inactive)
same,log fold change Tl+ flux,[12],0.00413 (inactive)
same,log fold change Tl+ flux,[13],-0.012 (inactive)
same,log fold change Tl+ flux,[14],0.0357 (inactive)
same,log fold change Tl+ flux,[15],-0.019 (inactive)
same,log fold change Tl+ flux,[16],0.0422 (inactive)
same,log fold change Tl+ flux,[17],0.013 (inactive)
same,log fold change Tl+ flux,[18],-0.00188 (inactive)
same,log fold change Tl+ flux,[19],0.0134 (inactive)
same,log fold change Tl+ flux,[20],0.0591 (inactive)
COc1cc(C)c(/C=C/C(C)=C/C=C/C(C)=C/C(=O)O)c(C)c1C,parasite load remaining,[1],45.7% (inactive)
same,viability,[1],100%
same,fluorescence ratio,[2],1.04 (inactive)
same,inhibition,[3],4.09% (inactive)
same,inhibition,[4],4.1% (inactive)
same,fluorescence ratio,[5],1 (inactive)
same,mean signal,[7],260 (inactive)
same,fold change,[8]; [21],0.995 (inactive)
same,fold change,[8]; [22],2.52
same,cell count,[8]; [23],10300
same,cell count,[8]; [24],10300
same,z-score,[9]; [25],0.713 (inactive)
same,z-score,[9]; [26],1.44
same,z-score,[10],-0.775 (inactive)
same,log fold change Tl+ flux,[11],-0.0381 (inactive)
same,log fold change Tl+ flux,[12],0.176 (active)
same,log fold change Tl+ flux,[13],0.35 (active)
same,log fold change Tl+ flux,[14],0.0442 (inactive)
same,log fold change Tl+ flux,[15],0.229 (active)
same,log fold change Tl+ flux,[16],-0.0134 (inactive)
same,log fold change Tl+ flux,[17],0.389 (active)
same,log fold change Tl+ flux,[18],0.261 (active)
same,log fold change Tl+ flux,[19],0.228 (active)
same,log fold change Tl+ flux,[20],-0.0131 (inactive)
O=C(O[C@H]1[C@H](Oc2ccccc2COC(=O)C2(O)C=CCCC2=O)O[C@H](CO)[C@@H](O)[C@@H]1O)c1ccccc1 (some centres not stated),parasite load remaining,[1],48.8% (inactive)
same,viability,[1],72.8%
same,fluorescence ratio,[2],1 (inactive)
same,inhibition,[3],-0.22% (inactive)
same,inhibition,[4],-2.76% (inactive)
same,fluorescence ratio,[5],0.99 (inactive)
same,z-score,[6],-0.65 (inactive)
same,mean signal,[7],249 (inactive)
same,log fold change Tl+ flux,[11],0.0202 (inactive)
same,log fold change Tl+ flux,[12],0.0124 (inactive)
same,log fold change Tl+ flux,[13],-0.0274 (inactive)
same,log fold change Tl+ flux,[14],0.0177 (inactive)
same,log fold change Tl+ flux,[15],-0.0394 (inactive)
same,log fold change Tl+ flux,[16],0.00346 (inactive)
same,log fold change Tl+ flux,[17],0.0475 (inactive)
same,log fold change Tl+ flux,[18],0.0175 (inactive)
same,log fold change Tl+ flux,[19],0.0193 (inactive)
same,log fold change Tl+ flux,[20],0.0101 (inactive)
